Results taken from PubChem BioAssay (EPA / NIEHS).
Records with an inconclusive call do not appear. Active and inactive are the calls of the source. Rule for the calls, unless noted: active = hit-call score of the fitted dose curve at least 0.9, where 1 is the maximum; inactive = score below 0.9.

How the values were obtained:
[1] = read-out: Monokine induced gamma interferon (MIG), CXCL9 (gene 4283); experiment: BSK_3C_MIG: BioMAP Diversity Plus: 3C Assay for Monokine induced gamma interferon (MIG) Biomarker Activity (AID 2283021); conditions: primary human endothelial cells (HUVEC); actives raise or lower the signal
Method in brief: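 ELISA measurement of MIG in human umbilical vein endothelial cells 24 h after treatment. Cytotoxicity tracked by SRB staining in parallel cultures; gain or loss of signal fitted relative to DMSO.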

[2] = read-out: Matrix Metallopeptidase 1 (MMP1), MMP1 (gene 4312); experiment: BSK_BE3C_MMP1: BioMAP Diversity Plus: BE3C Assay for Matrix Metallopeptidase 1 (MMP1) Biomarker Activity (AID 2283024); conditions: primary human bronchial epithelial cells; actives raise or lower the signal
Method in brief: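 ELISA measurement of MMP-1 after 24 h compound exposure of primary human bronchial epithelial cells. Changes in either direction fitted relative to DMSO; parallel SRB staining checked overt cytotoxicity.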

[3] = BSK_3C_Vis: BioMAP Diversity Plus: 3C Assay for Morphology Visualization (AID 2283025); conditions: primary human endothelial cells (HUVEC);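 note: fitted both ways so gain or loss versus DMSO counts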;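 for AC50: light microscopy image of cell morphology used as background control; cells imaged 24 h after dosing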
Method in brief: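 Light-microscopy visualization of HUVEC cultures at 24 h post-treatment, with DMSO as baseline for bidirectional fitting.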

[4] = read-out: Pselectin, SELP (gene 6403); experiment: BSK_4H_Pselectin: BioMAP Diversity Plus: 4H Assay for Pselectin Biomarker Activity (AID 2283026); conditions: primary human endothelial cells (HUVEC); actives raise or lower the signal
Method in brief: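 ELISA of surface P-selectin on HUVEC, 24 h after dosing, with parallel SRB staining (0.1% after 10% TCA fixation, 560 nm) for overt cytotoxicity. Activity fitted in both directions relative to DMSO.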

[5] = BSK_4H_SRB: Viability Assessment in the BioMAP Diversity Plus: 4H Assay (AID 2283027); conditions: primary human endothelial cells (HUVEC);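 note: cells exposed to compound for 24 h before staining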;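 for AC50: curves fitted both ways versus DMSO so AC50 may be loss or gain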
Method in brief: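 HUVEC, 24 h post-dose; 10% TCA fix, 0.1% SRB stain, A560 nm. Total protein = overt cytotoxicity, parallel to biomarker read. Bidirectional fit vs DMSO baseline.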

[6] = BSK_BE3C_SRB: Viability Assessment in the BioMAP Diversity Plus: BE3C Assay (AID 2283028); conditions: primary human bronchial epithelial cells;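 for AC50: fitted both ways so AC50 may mark signal gain or loss versus DMSO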
Method in brief: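 SRB total-protein staining (0.1%, after TCA fixation) of chemically dosed human bronchial epithelial primary cells at 24 h; DMSO serves as the negative control for bidirectional curve fitting.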

[7] = read-out: Thrombomodulin, THBD (gene 7056); experiment: BSK_3C_Thrombomodulin: BioMAP Diversity Plus: 3C Assay for Thrombomodulin Biomarker Activity (AID 2283029); conditions: primary human endothelial cells (HUVEC); actives raise or lower the signal
Method in brief: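 ELISA measurement of thrombomodulin on HUVEC surface 24 h after chemical dosing; activity fitted in both directions relative to DMSO vehicle.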

[8] = read-out: Urokinase-type plasminogen activator receptor (uPAR), PLAUR (gene 5329); experiment: BSK_4H_uPAR: BioMAP Diversity Plus: 4H Assay for Urokinase-type plasminogen activator receptor (uPAR) Biomarker Activity (AID 2283030); conditions: primary human endothelial cells (HUVEC); actives raise or lower the signal
Method in brief: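 Endpoint derived via bidirectional curve fitting against DMSO baseline; readout was ELISA detection of uPAR on umbilical vein endothelial cells at 24 h post-treatment, with SRB-stained parallel cultures assessing cytotoxicity.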

[9] = target: human Vitamin D Receptor (VDR), VDR (gene 7421) (UniProt P11473); experiment: ATG_VDR_TRANS: Attagene TRANS-FACTORIAL HepG2 Assay for human Vitamin D Receptor (VDR) (AID 2283022; active = hit-call score of the fitted dose curve at least 0.9, where 1 is the maximum)
Method in brief: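 Multiplexed TRANS reporter in HepG2; 24 h treatment; reporter mRNA by RT-PCR plus capillary electrophoresis; upregulation scored relative to DMSO.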

[10] = BSK_3C_SRB: Viability Assessment in the BioMAP Diversity Plus: 3C Assay (AID 2283023); conditions: primary human endothelial cells (HUVEC);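 note: cells read 24 h after compound dosing; fitted both ways against DMSO so a hit may be signal rise or drop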
Method in brief: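 Overt cytotoxicity is gauged in parallel confluent HUVEC cultures by SRB total-protein staining at the time of biomarker measurement, 24 h after dosing. Gain or loss of signal is fitted versus DMSO.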

Sequence of human Vitamin D Receptor (VDR), VDR (gene 7421) (P11473 whole entry, looked up): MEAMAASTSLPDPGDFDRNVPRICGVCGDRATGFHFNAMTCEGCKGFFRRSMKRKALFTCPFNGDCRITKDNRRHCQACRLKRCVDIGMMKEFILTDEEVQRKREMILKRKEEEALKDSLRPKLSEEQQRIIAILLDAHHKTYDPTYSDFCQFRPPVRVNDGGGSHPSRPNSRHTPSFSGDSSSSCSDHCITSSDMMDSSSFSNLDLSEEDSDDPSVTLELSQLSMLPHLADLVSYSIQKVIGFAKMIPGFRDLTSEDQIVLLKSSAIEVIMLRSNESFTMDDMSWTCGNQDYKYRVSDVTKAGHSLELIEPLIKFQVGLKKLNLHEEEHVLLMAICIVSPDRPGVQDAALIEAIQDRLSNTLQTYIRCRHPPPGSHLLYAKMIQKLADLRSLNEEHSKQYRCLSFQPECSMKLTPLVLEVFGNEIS

Question: Which outcome [1] does the source give for `C=C(C)C(=O)OCCOCCOCCOCCOC(=O)C(=C)C` here?
Answer: Its outcome is “inactive”.

Question: And the outcome [2]?
Answer: Its outcome is “inactive”.

Question: What about the outcome [3] of the same molecule?
Answer: The outcome was “inactive”.

Question: What about the outcome [4] of the same molecule?
Answer: The outcome was “inactive”.

Question: And the outcome [5]?
Answer: The outcome was “inactive”.

Question: And the outcome [6]?
Answer: Its outcome is “inactive”.

Question: And the outcome [7]?
Answer: The outcome was “inactive”.

Question: What about the outcome [8] of the same molecule?
Answer: Its outcome is “inactive”.

Question: For `CC(C)(N=C=O)c1cccc(C(C)(C)N=C=O)c1`, which outcome [1] is on record?
Answer: Its outcome is “inactive”.

Question: And the outcome [2]?
Answer: The outcome was “inactive”.

Question: What about the outcome [3] of the same molecule?
Answer: The outcome was “inactive”.

Question: And the outcome [4]?
Answer: Its outcome is “inactive”.

Question: And the outcome [5]?
Answer: Its outcome is “inactive”.

Question: What about the outcome [6] of the same molecule?
Answer: Its outcome is “inactive”.

Question: And the outcome [7]?
Answer: The outcome was “inactive”.

Question: What about the outcome [8] of the same molecule?
Answer: The outcome was “inactive”.

Question: Which results are given for `CC(C=O)Cc1ccc(C(C)(C)C)cc1` (stereo unspecified)?
Answer: outcome [1]: inactive; outcome [9]: inactive; outcome [2]: inactive; AC50 [3]: 37.8 µM (active); AC50 [4]: 31.1 µM (active); AC50 [5]: 30.1 µM (active); outcome [6]: inactive; outcome [7]: inactive; AC50 [8]: 29.7 µM (active)

Question: With `CCCCCCCCCCCCCCCC(=O)OC/C=C(C)/C=C/C=C(C)/C=C/C1=C(C)CCCC1(C)C` as the molecule, how does the outcome [1] read?
Answer: The outcome was “inactive”.

Question: What about the AC50 [10] of the same molecule?
Answer: Its AC50 is 29.5 µM (active).

Question: What about the outcome [2] of the same molecule?
Answer: The outcome was “inactive”.

Question: What about the AC50 [3] of the same molecule?
Answer: Its AC50 is 38.9 µM (active).

Question: What about the outcome [4] of the same molecule?
Answer: The outcome was “inactive”.

Question: And the outcome [5]?
Answer: Its outcome is “inactive”.

Question: And the outcome [6]?
Answer: Its outcome is “inactive”.

Question: What about the AC50 [7] of the same molecule?
Answer: The AC50 was 20 µM (active).

Question: What about the outcome [8] of the same molecule?
Answer: Its outcome is “inactive”.

Question: For `COc1ccc(OC)c(N=Nc2c(O)ccc3ccccc23)c1`, which outcome [1] is on record?
Answer: The outcome was “inactive”.

Question: And the outcome [2]?
Answer: Its outcome is “inactive”.

Question: What about the AC50 [3] of the same molecule?
Answer: The AC50 was 13 µM (active).

Question: What about the AC50 [4] of the same molecule?
Answer: The AC50 was 5.42 µM (active).

Question: And the outcome [5]?
Answer: Its outcome is “inactive”.

Question: And the AC50 [6]?
Answer: Its AC50 is 5.55 µM (active).

Question: And the AC50 [7]?
Answer: The AC50 was 9.48 µM (active).

Question: And the outcome [8]?
Answer: Its outcome is “inactive”.

Question: For `C[C@@H]1CCN(C(=O)[C@H](CCCN=C(N)N)NS(=O)(=O)c2cccc3c2NC[C@H](C)C3)[C@@H](C(=O)O)C1`, which outcome [1] is on record?
Answer: Its outcome is “inactive”.

Question: What about the AC50 [2] of the same molecule?
Answer: The AC50 was 0.0398 µM (active).

Question: What about the outcome [3] of the same molecule?
Answer: Its outcome is “inactive”.

Question: What about the outcome [4] of the same molecule?
Answer: The outcome was “inactive”.

Question: What about the outcome [5] of the same molecule?
Answer: The outcome was “inactive”.

Question: What about the outcome [6] of the same molecule?
Answer: Its outcome is “inactive”.

Question: And the outcome [7]?
Answer: The outcome was “inactive”.

Question: And the outcome [8]?
Answer: The outcome was “inactive”.

Question: For `CS(=O)(=O)c1ccc(C2=C(c3ccccc3)C(=O)OC2)cc1`, which outcome [1] is on record?
Answer: The outcome was “inactive”.

Question: What about the outcome [2] of the same molecule?
Answer: The outcome was “inactive”.

Question: What about the outcome [3] of the same molecule?
Answer: Its outcome is “inactive”.

Question: And the outcome [4]?
Answer: The outcome was “inactive”.

Question: And the outcome [5]?
Answer: Its outcome is “inactive”.

Question: What about the outcome [6] of the same molecule?
Answer: Its outcome is “inactive”.

Question: And the outcome [7]?
Answer: Its outcome is “inactive”.

Question: And the outcome [8]?
Answer: The outcome was “inactive”.

Question: With `c1ccc2cc(Nc3ccc(Nc4ccc5ccccc5c4)cc3)ccc2c1` as the molecule, how does the outcome [1] read?
Answer: Its outcome is “inactive”.

Question: What about the outcome [2] of the same molecule?
Answer: The outcome was “inactive”.

Question: And the AC50 [3]?
Answer: Its AC50 is 8.8 µM (active).

Question: What about the outcome [4] of the same molecule?
Answer: The outcome was “inactive”.

Question: And the outcome [5]?
Answer: Its outcome is “inactive”.

Question: What about the outcome [6] of the same molecule?
Answer: The outcome was “inactive”.

Question: And the outcome [7]?
Answer: Its outcome is “inactive”.

Question: And the outcome [8]?
Answer: Its outcome is “inactive”.
